Source: PubChem
NPC1 promoter act: NPC1 promoter activation | hit rate 2.4% among 320,000 | Potency, µM (series often up to 9.22 µM), inactives show at the highest dose activation, most hits filed as activators | Huh7 NPC1 promoter luciferase reporter, 24 h; further: % of control where 0% means no effect; nearly all actives have a fitted effect of over 60% in size
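Cells: Huh7 expressing luciferase under the NPC1 promoter, 1500/well. Seeded 2 h, compound added, incubated 24 h at 37 °C. Luciferase reagent, 10 min ambient, then luminescence.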
ELG1 genotoxic: genotoxicity induction in ELG1-luciferase HEK293T cells; hit rate 1.3% among 330,000; HEK293T ELG1-luciferase reporter, luminescence, 16 h; Potency, µM (doses to about 46 µM), for the others: top-dose activity change, positive = activation, actives largely listed as activators; further: % of control where 0% means no effect; nearly all actives have a fitted effect of over 60% in size
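After overnight (16 hr) compound treatment at 37 °C, ELG1-luciferase HEK293T cells were lysed with ONE-Glo; luminescence quantified 30 min later at room temperature.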
SMN2 splice up: increases expression of the SMN2 splice variant; HEK293 SMN2-luciferase splicing reporter, luminescence, 30-36 h; Potency, µM (top dose mostly 46.1 µM), inactives show at the top dose activity change, positive = activation, actives largely listed as activators; hit rate 2.8% among 210,000; further: % of control where 0% means no effect; nearly all actives have a fitted effect of over 55% in size
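HEK293 cells carry an SMN2 minigene-luciferase reporter in which exon 7 inclusion puts luciferase in frame. Cells were seeded at 2000 cells/well, attached for 10-12 hours, then exposed to compounds for 30-36 hours at 37C before ONE-Glo luminescence.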
FLuc modulator: counter-screen for miR-21 project: firefly luciferase inhibitors or activators | AID 588342 | Potency, µM (series often up to 57.5 µM), for inactives: top-dose activity change, negative = inhibition, usual class: inhibitors | P08659 | hit rate 6.9% among 360,000 | purified FLuc, Km substrates, luminescence inhibition;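 further: plate controls were vehicle for no effect and reference inhibitor for full effect; nearly all actives have a fitted effect of over 55% in size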
Target sequence (P08659 whole entry, looked up): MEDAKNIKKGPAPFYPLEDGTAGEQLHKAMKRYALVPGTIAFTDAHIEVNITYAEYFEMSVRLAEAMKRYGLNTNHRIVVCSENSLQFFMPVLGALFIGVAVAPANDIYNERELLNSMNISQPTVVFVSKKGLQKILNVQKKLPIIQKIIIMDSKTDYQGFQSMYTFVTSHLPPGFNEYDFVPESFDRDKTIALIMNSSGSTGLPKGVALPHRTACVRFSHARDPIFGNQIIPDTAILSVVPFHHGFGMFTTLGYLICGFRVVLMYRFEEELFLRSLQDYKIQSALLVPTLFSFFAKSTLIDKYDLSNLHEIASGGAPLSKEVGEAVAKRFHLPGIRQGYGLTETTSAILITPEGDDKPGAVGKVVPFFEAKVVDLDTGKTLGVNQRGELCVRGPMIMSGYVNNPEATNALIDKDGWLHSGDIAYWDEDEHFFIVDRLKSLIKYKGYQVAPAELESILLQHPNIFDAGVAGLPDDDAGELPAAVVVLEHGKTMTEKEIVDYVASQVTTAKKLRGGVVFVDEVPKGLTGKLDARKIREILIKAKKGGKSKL
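Purified P. pyralis luciferase, 10 nM final, with Km-level 10 uM D-luciferin and 10 uM ATP in 50 mM Tris acetate pH 7.5, 10 mM Mg acetate, 0.01% Tween-20, 0.05% BSA; 6-point qHTS titration about 60 µM downward; luminescence read.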
ELG1 repair inh: inhibitors of ELG1-dependent DNA repair in HEK293T cells. HEK293T ELG1-luciferase reporter, luminescence, 16 h; DNA damage induced by 5-fluorouridine. Potency, µM (highest dose often 46.1 µM), for inactives: top-dose activity change, negative = inhibition, hits mostly inhibitors. hit rate 2.3% among 330,000; further: on the % scale 0 is the no-effect control and ±100 the full control effect; nearly all actives have a fitted effect of over 55% in size
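5-Fluorouridine DNA damage + compound/DMSO, 2,000 cells/well, 16 h, 37 °C/5% CO2. ONE-Glo, 30 min RT, luminescence. Readout = decrease in reporter signal.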
Rab9 prom act: activators of Rab9 promoter. Huh7 Rab9 promoter-luciferase reporter, luminescence, 24 h. Potency, µM (titrated, usually from 9.22 µM), without a hit: at the top dose activation, negative = inhibition, actives largely listed as activators. AID 485297. hit rate 2.8% among 320,000; further: % of control where 0% means no effect; nearly all actives have a fitted effect of over 60% in size
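Steps: seed 1500 Huh7 Rab9-luc cells per well, rest 2 h at 37 °C; add compound in DMSO; incubate 24 h; add luciferase reagent, 10 min ambient; read luminescence.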
Active calls of the source: *; ? = inconclusive; · = no result shown; [ ] = dose if it differs, or a comment. Hits are enriched below; roughly 9.4% of the tested compounds scored in any of these assays. The call rests on the fitted dose curve; in most records, active means well fitted curve in the direction sought with a large enough effect; inconclusive means small, poorly fitted or top-dose-only effect, or another doubt; inactive means no such curve, though single readings can be large; an effect the other way counts as inactive or inconclusive. Potency means the concentration at half of the fitted maximal effect.

SMILES	NPC1 promoter act	ELG1 genotoxic	SMN2 splice up	FLuc modulator	ELG1 repair inh	Rab9 prom act
C/C(=N\Nc1ccc([N+](=O)[O-])cc1)c1ccco1	?	?	·	7.6µM*	?	3.5µM*
N#Cc1ccccc1NC(=O)Nc1cccc(Cl)c1	·	·	-9%	?	·	·
COc1cc(CO)ccc1OCc1ccc(Cl)nc1	2.5µM*	16µM*	·	12µM*	?	3.2µM*
CCOC(=O)c1c(-c2ccccc2)cn2c(C)cc(C)nc12	3.2µM*	16µM*	11µM*	3.4µM*	?	2.8µM*
Cc1ccc(C)c(CN2C(=O)c3ccccc3S(=O)(=O)c3ccc(C(=O)N4CCN(c5ccccn5)CC4)cc32)c1	·	·	?	-3%	·	·
O=C(Nc1ccccc1)c1cn(-c2ccccc2)nc1-c1ccccc1	·	·	·	-2%	·	·
O=C(/C=C/c1c(Cl)cccc1Cl)Nc1ccncc1	26%	?	-22%	3µM*	?	?
Cc1nc(-c2ccc(Cl)cc2)sc1C(=O)O	?	?	11µM*	15µM*	?	?
Cc1cccc(-c2cc(C(=O)NCc3ccccn3)c3ccccc3n2)c1	9%	-2%	12%	8.5µM*	16µM*	17%
O=C(NC1CCCCC1)c1ccc2c(c1)N(Cc1cccc(Cl)c1)C(=O)c1ccccc1S2=O (stereo not drawn)	·	·	·	4%	·	·
CCn1cc(C(=O)Nc2cccc(C(=O)OC)c2)c(=O)c2ccc(C)nc21	14%	-7%	7%	-4%	16%	20%
OC[C@@H](O)[C@@H](O)CCc1ccccc1	·	·	6%	·	·	·
Cc1cccnc1NC(=O)NC(=O)c1ccc(C(C)(C)C)s1	?	?	·	5.4µM*	?	2.2µM*
Nc1ccc(-c2cn3cccnc3n2)cc1	24%	13%	31%	?	?	?
COc1ccc2nc(NC(=O)c3ccccc3F)sc2c1	0.45µM*	?	·	0.34µM*	?	0.32µM*
COc1cccc(NC(=O)NCc2ccccn2)c1	-3%	14%	·	-12%	?	4%
CC(C)Cc1cc(C(=O)Nc2ccc(F)cc2F)no1	12%	16µM*	-3%	11µM*	?	14%
COc1ccccc1Nc1ccc(C(=O)NCc2cccs2)cn1	-3%	-8%	·	-1%	?	-2%
CCN(CC)c1ccc2c(Cl)cc(=O)oc2c1	0%	-3%	13%	?	-28%	3%
COc1cc(OC)c(NC(=O)CN2C(=O)CCn3nc(-c4cccn4C)cc32)cc1Cl	·	·	·	-2%	·	·
Cc1c(C(=O)N(CCO)Cc2ccccc2)oc2c(F)cccc12	?	?	·	17µM*	?	?
COc1ccc(NC(=O)CCSc2nc(-c3ccco3)cc(C(F)(F)F)n2)cc1OC	·	·	3%	0%	·	·
COc1ccc(NC(=O)N/C=C/c2ccco2)cc1	2%	-1%	18%	?	22%	2%
O=C(CCc1nc2cccnc2n1Cc1cccs1)Nc1cccc(Cl)c1	·	·	-9%	-11%	·	·
O=C(NCc1csc(-c2ccccc2)n1)c1cc(F)cc2c1OCOC2	?	19%	·	19µM*	?	?
SMILES	NPC1 promoter act	ELG1 genotoxic	SMN2 splice up	FLuc modulator	ELG1 repair inh	Rab9 prom act
COc1ccc(NC(=O)c2cc(CC(C)C)on2)cc1OC	6%	21µM*	21%	?	?	1%
O=C(Nc1cc(S(=O)(=O)N2CCOCC2)ccc1N1CCCC1)c1ccc2c(c1)S(=O)(=O)c1ccccc1C2=O	-3%	-4%	-12%	-20%	10µM*	-4%
Cc1ccc(C)[n+](CC(=O)c2ccc(-c3ccccc3)cc2)c1	0%	-8%	-29%	-12%	7.3µM*	-15%
Cc1cccc(N=C2Sc3nc4c(C)c(C)ccc4cc3CN2CCN2CCOCC2)c1	-1%	-5%	-2%	1%	9.2µM*	-5%
C=CCn1c2ccccc2c(=O)c2cc(C#Cc3ccccn3)ccc21	4µM*	3%	·	7.6µM*	?	-4%
Cc1ccc(NP(=O)(c2ccc(N(C)C)cc2NC(=O)c2cccs2)N2CCOCC2)cc1 (stereo not drawn)	-3%	0%	15%	-19%	?	12%
Cc1ccc(-c2n[nH]c(=S)n2/N=C/c2c(C)nn(-c3ccccc3)c2C)cc1	-5%	-2%	-6%	7%	-22%	-2%
CCS(=O)(=O)c1ccc(-c2cccc(NC(=O)c3ccco3)c2)nn1	-1%	-3%	·	-13%	-2%	2%
O=C(NCCCN1CCOCC1)c1sc2cc([N+](=O)[O-])ccc2c1Cl	0%	-3%	2%	?	5%	-6%
Cc1ccc(NC(=O)c2cnc(SCC(=O)N3CCOCC3)n(C)c2=O)cc1C	·	·	·	15µM*	·	·
COc1cccc(C(=O)/C=C/Nc2ccc(S(=O)(=O)Nc3cccc(C(C)=O)c3)cc2)c1	-9%	-18%	-45%	-1%	?	-4%
CCc1ccc(NC(=S)NC(=O)CC(C)C)cc1	?	?	8.9µM*	7.6µM*	?	?
Cc1nnc(NC(=O)C(=O)c2cc(C)n(-c3ccc(C)c(C)c3)c2C)s1	·	·	·	-7%	·	·
CC1=NN(c2ccc(C(=O)O)cc2)C(=O)/C1=C/c1ccc(-c2ccccc2F)o1	-5%	11%	·	4.8µM*	?	5%
O=c1[nH]n(-c2ncnc3c2cnn3-c2ccccc2)c(=O)c2ccccc12	-3%	0%	-3%	13µM*	12%	5%
Cc1ccc(NC(=O)C2CCCN(S(=O)(=O)c3c(C)nn(C)c3C)C2)c(C)c1 (stereo not drawn)	·	·	-10%	-3%	·	·
COc1ccc(N2C(=O)/C(=C\c3ccco3)N=C2SCC(=O)N(C(C)C)C(C)C)cc1Cl	0%	-9%	-12%	3%	13µM*	-9%
Clc1ccc(C2=NN=C3COc4ccccc4N3C2)cc1	-1%	-4%	-20%	-18%	-13%	-3%
COc1ccc(S(=O)(=O)NCC(c2ccco2)N2CCN(c3ccccc3F)CC2)cc1C (stereo not drawn)	·	·	·	4%	·	·
CCCN(CC(=O)Nc1ccccc1C)C(=O)COc1c(C)cccc1C	0%	1%	·	0%	-6%	-2%
CCc1nc(SCC(=O)NCCc2ccccc2)c2oc3ccccc3c2n1	-3%	-5%	-15%	-19%	?	4%
COc1cccc2c(C)cc3nnc(SCC(=O)Nc4ccc(C)cc4)n3c12	·	·	·	-15%	·	·
